The results in this text go back to PubChem BioAssay.

The source made the active and inactive calls.

The subject of experiment [1] is XIP peptide (Xip251-270) binding. Kind of experiment: small-molecule binders of XIP peptide, primary screen, biochemical, small-molecule microarray, fluorescence 635/667 nm, 0.1 µg/mL protein (AID 1182). Conditions: fluorescent protein binding, 635 nm, higher = more signal, called active from +8 up or from −8 down.
Experiment [2] concerns XIP peptide (Xip251-270). Kind of experiment: small-molecule binders of XIP peptide, primary screen, biochemical, small-molecule microarray, fluorescence 635/667 nm, 0.5 µg/mL protein (AID 1183). The note with it: small-molecule microarray binding, fluorescence 635 nm; higher = more signal.
Experiment [3] in a line: Plasmodium falciparum growth inhibition, primary screen, strain 3D7, DAPI fluorescence, 100 nL (AID 1184).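 Note: parasites grown inside human red blood cells in medium with human serum.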 The note with it: P. falciparum 3D7 growth, 3 d, higher = more signal.
Experiment [4] addresses Homeobox protein Hox-A13 (Mus musculus) (UniProt Q62424). As to the kind of experiment: inhibitors of HoxA13-DNA binding, primary screen, biochemical, fluorescence polarization, labeled oligonucleotide (AID 1185). Conditions: 15 min, higher = more signal, called active from +8 up or from −8 down. (Polarisation of emitted light reports the rotation of a fluorescent probe.)

Chain of Homeobox protein Hox-A13 (Mus musculus) (Q62424 whole entry, looked up): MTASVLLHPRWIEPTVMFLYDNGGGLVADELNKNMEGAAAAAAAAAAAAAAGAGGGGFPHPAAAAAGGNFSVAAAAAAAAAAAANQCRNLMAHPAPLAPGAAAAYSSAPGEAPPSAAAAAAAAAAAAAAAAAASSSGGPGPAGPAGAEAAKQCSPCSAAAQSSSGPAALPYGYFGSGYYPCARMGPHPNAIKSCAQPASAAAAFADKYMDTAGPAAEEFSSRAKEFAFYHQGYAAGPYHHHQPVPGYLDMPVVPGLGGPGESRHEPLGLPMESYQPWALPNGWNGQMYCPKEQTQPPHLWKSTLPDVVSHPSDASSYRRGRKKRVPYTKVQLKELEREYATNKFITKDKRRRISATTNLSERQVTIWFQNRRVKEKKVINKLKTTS

On to `C[C@H]1CC[C@H]2C(=O)OC(COc3ccc(C(C)(C)C)cc3)CN2[C@@H]1c1ccc(Br)cc1` (stereo partly drawn), for which the composite z-score is 0.0819 (inactive) in experiment [1] and 0.3 in experiment [2]. Further, the z-score in experiment [3] is 1.52; in experiment [4], -3.32 (inactive).
`CO[C@@H]1C=CCC(=O)N[C@@H](C)C(=O)OC[C@@H](NS(=O)(=O)c2ccc(C)cc2)[C@H](C)C=CCC(=O)OC[C@H]1C`: the composite z-score in experiment [1] is -0.778 (inactive); in experiment [2] it was 0.247. Further, the z-score was 0.251 in experiment [3] and -1.06 (inactive) in experiment [4].
In the case of `COc1ccc(O[C@H]2C=C[C@@H](c3ccccc3)O[C@@H]2COC(=O)CCC(C)=NOC[C@@H](O)COCc2ccco2)cc1`, the composite z-score was -0.0073 (inactive) in experiment [1] and -0.448 in experiment [2]. Further, the z-score in experiment [3] is 0.048; in experiment [4], -5.52 (inactive).
Taken in the same sequence, the figures for `Cc1ccc(C(C)C)n1C(=O)OC(C)(C)C` were -0.488 (inactive), -0.0079, 0.271 and 0.936 (inactive).
With `CON=C(C)CCN1CCCc2nc(C)c(C)cc21`, the composite z-score in experiment [1] is -0.0879 (inactive); in experiment [2], 0.428. The z-score was -0.18 in experiment [3] and -7.51 (inactive) in experiment [4].
For `C#CCCCON=C1[C@H]2CCn3c(=O)n(Cc4cc5c(cc4Cl)OCO5)c(=O)n3[C@H]2[C@H](O)[C@@H]2O[C@H]12`, the composite z-score in experiment [1] was -0.18 (inactive); in experiment [2], 0.278. The figures for the z-score in experiment [3] and in experiment [4] were -0.579 and -0.911 (inactive), respectively.
Consider `COc1ccc(COC(=O)NN=C2C[C@@H](O)[C@@H](O)[C@@H]3[C@@H]4C(=O)N(c5cccc(Oc6ccccc6)c5)C(=O)[C@@H]4CC[C@H]23)cc1`, for which the composite z-score in experiment [1] is -0.538 (inactive); in experiment [2], -0.255. Besides, the z-score in experiment [3] is -1.34; in experiment [4] it was -3.81 (inactive).
As to `O=C1[C@H]2[C@H]3[C@H](O)[C@H](O)CC(=NOCc4ccccc4)[C@@H]3CC[C@H]2C(=O)N1c1cccc(Oc2ccccc2)c1`, the composite z-score is 0.811 (inactive) in experiment [1] and 0.123 in experiment [2]. Besides, the z-score in experiment [3] is -0.129; in experiment [4] it was -1.24 (inactive).
Taken in the same sequence, the figures for `O=C(NN=C1C[C@@H](O)[C@@H](O)[C@@H]2[C@@H]3C(=O)N(c4ccc(F)cc4F)C(=O)[C@@H]3CC[C@H]12)OCc1ccccc1` were 0.081 (inactive), 0.653, -0.131 and -5.87 (inactive).
On to `COC(=O)[C@H](C)NC(=O)CCC1CC(OC(=O)NCCc2ccc(F)cc2)CC2(CCCC(COC(=O)NCC3CCCCC3)O2)O1` (stereo partly drawn), for which the composite z-score in experiment [1] is -0.0255 (inactive); in experiment [2], 0.526. For the same compound, the z-score in experiment [3] was -2.07; in experiment [4] it was -2.56 (inactive).
Take `COC(=O)[C@@H]1CC[C@H](C)[C@@H](c2ccc(C)cc2)N1C(=O)c1ccc(C=NOC[C@@H](O)[C@H]2O[C@@H]3OC(C)(C)O[C@@H]3[C@H]2O)cc1`: the composite z-score in experiment [1] was 0.102 (inactive); in experiment [2], 0.228. Also, the z-score was -0.209 in experiment [3] and -6.03 (inactive) in experiment [4].
As to `CC(C)=CCCC(C)=CCON=C1C[C@@H](O)[C@@H](O)[C@@H]2[C@@H]3C(=O)N(c4cccc(Oc5ccccc5)c4)C(=O)[C@@H]3CC[C@H]12`, the results for the composite z-score in experiment [1] and in experiment [2] were 0.827 (inactive) and -0.256, respectively. In addition, the z-score in experiment [3] was 0.395; in experiment [4], -0.963 (inactive).
`COCC#Cc1ccc([C@@H]2N[C@H](C(=O)O)CC[C@H]2C)cc1`: the values for the composite z-score in experiment [1] and in experiment [2] were -0.238 (inactive) and -0.52, respectively. In addition, the z-score in experiment [3] is 0.383; in experiment [4], -1.46 (inactive).
Turning to `CCOC(=O)CCN1C(=O)[C@H]2[C@H]3[C@H](O)[C@H](O)CC(=NO[C@@H]4O[C@H](CO)[C@@H](O)[C@H](O)[C@H]4O)[C@H]3CC[C@H]2C1=O`, the composite z-score in experiment [1] is 0.234 (inactive); in experiment [2], 0.405. Moreover, the z-score in experiment [3] was 0.209; in experiment [4] it was -0.139 (inactive).
As to `CC(C)CON=C1C[C@@H](O)[C@@H](O)[C@@H]2[C@@H]3C(=O)N([C@@H](C)c4ccccc4)C(=O)[C@@H]3CC[C@@H]12`, the composite z-score was 0.0068 (inactive) in experiment [1] and -0.344 in experiment [2]. Also, the z-score is -0.274 in experiment [3] and -2.35 (inactive) in experiment [4].
In the case of `CON=C(C)CCN1CCCCc2nc(C)c(C)cc21`, the values for the composite z-score in experiment [1] and in experiment [2] were 0.0459 (inactive) and 0.49, respectively. Moreover, the z-score in experiment [3] was 1.06; in experiment [4], -2.24 (inactive).
`COc1ccc(COC(=O)NN=C2C[C@@H](O)[C@@H](O)[C@@H]3[C@@H]4C(=O)N([C@@H](C)c5ccccc5)C(=O)[C@@H]4CC[C@H]23)cc1`: the composite z-score in experiment [1] was -0.153 (inactive); in experiment [2], -0.273. In addition, the z-score in experiment [3] was -0.981; in experiment [4], -3.73 (inactive).
Taken in the same sequence, the figures for `C[C@@H]1CC[C@H]2C(=O)N3[C@@H](CC[C@@H](C)[C@@H]3c3ccc(Br)cc3)C(=O)N2[C@H]1c1ccc(Br)cc1` were -0.22 (inactive), 0.335, -0.212 and -3.21 (inactive).
With `CCN1C(=O)[C@H]2[C@H]3[C@H](O)[C@H](O)CC(=NO[C@H](C)c4cn([C@@H]5COC[C@H]5O)nn4)[C@@H]3CC[C@H]2C1=O`, the composite z-score in experiment [1] was 0.0118 (inactive); in experiment [2], -0.629. Further, the z-score in experiment [3] was 0.202; in experiment [4] it was -0.803 (inactive).
Regarding `CO[C@H]1COC(=O)[C@H](CCSC)NC(=O)CC=C[C@@H](C)[C@H](OC)COC(=O)[C@@H](OCc2ccccc2)C=C[C@@H]1C`, the figures for the composite z-score in experiment [1] and in experiment [2] were 2.65 (inactive) and 0.358, respectively. Also, the z-score in experiment [3] is -0.772; in experiment [4] it was -1.29 (inactive).
On to `C=CC[C@@H]1C=CC(ON=C(C)C)[C@@H](CO)O1` (stereo partly drawn), for which the composite z-score in experiment [1] is -0.649 (inactive); in experiment [2] it was -0.0372. In addition, the z-score is 0.367 in experiment [3] and 2.62 (inactive) in experiment [4].
As for `COC(=O)C(C(=O)OC)C1CCCC(=O)C1` (stereo not drawn), the composite z-score in experiment [1] was -0.0977 (inactive); in experiment [2], 0.237. Also, the z-score is -0.468 in experiment [3] and -0.243 (inactive) in experiment [4].
